Results: PubChem BioAssay (Tox21)
Several values for one entry are separate records, joined by “and”; a condition that tells them apart may be missing. Equal values may be shown once. Results filed as inconclusive are left out. Where a call stands in place of a potency, no number is given. A structure can be active in one record and inactive in another. Activity calls are given as the source filed them. Unless noted, the call rests on the fitted dose curve.

What was measured:
[1] = Nuclear factor erythroid 2-related factor 2/antioxidant responsive element (Nrf2/ARE) small molecule agonists: qHTS cell viability counter screen in human keratinocytes (AID 1919968; active means well fitted curve in the direction sought with a large enough effect in the repeat runs; an effect the other way counts as inactive or inconclusive; further: nearly all actives have a fitted effect of over 55% in size)
Summary of the method: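 Stably transfected HaCaT (KeratinoSens), 1,500/well. Test agents in DMSO were applied for 23 h, 37 C/5% CO2. CellTiter-Fluor was incubated 1 h before the fluorescence read.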

[2] = Nuclear factor erythroid 2-related factor 2/antioxidant responsive element (Nrf2/ARE) small molecule agonists: luciferase reporter gene qHTS assay in human keratinocytes (AID 1919969); further: nearly all actives have a fitted effect of over 35% in size; further: potency means the concentration at half of the fitted maximal effect
[3] = molecular target: Gonadotropin-releasing hormone receptor (Homo sapiens) (UniProt P30968); experiment: Human gonadotropin-releasing hormone receptor (GnRHR) small molecule agonists, calcium flux assay in GnRHR-HEK293 cells (AID 1920063); further: nearly all actives have a fitted effect of over 35% in size
Summary of the method: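 Stable human GnRHR HEK293 line. 18 h plating, then calcium dye for 1 h at 37 C. Agonist-mode compound addition from DMSO stocks; fluorescence monitored 3 min.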

[4] = molecular target: KiSS-1 receptor (Homo sapiens) (UniProt Q969F8); experiment: Human kisspeptin (KISS1R) small molecule agonists, calcium flux assay in KISS1R-HEK293 cells (AID 1920064; active means well fitted curve in the direction sought with a large enough effect in the repeat runs; an effect the other way counts as inactive or inconclusive)
Summary of the method: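 After overnight (18 h) culture at 37 C/5% CO2, human KISS1R-HEK293 cells received calcium dye for 1 h, then test compound; emission at 540 nm (excitation 480 nm) was tracked for 3 min.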

[5] = G protein-coupled receptor (GPCR) small molecule agonists, calcium flux assay: HEK293 wild type cell line counter screen (AID 1920065)
Summary of the method: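 Following 18 h incubation at 37 C/5% CO2, plates got calcium dye for 1 h; compounds, ATP or DMSO were then pinned in and fluorescence followed kinetically (480/540 nm).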

[6] = p53 small molecule agonists, cell-based qHTS assay with human liver microsomes (AID 1963577)
Summary of the method: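 Compounds act here after metabolic activation: human liver microsomes and NADPH, both at 0.5 mg/mL final, were co-added to p53RE-bla cells. Incubation ran 16 h at 37 C, followed by LiveBLAzer detection.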

[7] = p53 small molecule agonists, cell-based qHTS assay with human liver microsomes: qHTS cell viability counter screen (AID 1963579); further: nearly all actives have a fitted effect of over 45% in size
Summary of the method: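 Cells carrying the p53 response-element beta-lactamase reporter are treated for 16 h at 37 C with test compounds in the presence of human liver microsomes and NADPH (both 0.5 mg/mL final); ATP-based CellTiter-Glo luminescence then reports viability.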

[8] = p53 small molecule agonists, cell-based qHTS assay with rat liver microsomes: qHTS cell viability counter screen (AID 1963580); further: nearly all actives have a fitted effect of over 45% in size; further: potency means the concentration at half of the fitted maximal effect
Summary of the method: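 Cytotoxicity counter screen: intracellular ATP read by CellTiter-Glo luminescence in the p53 reporter wells. HCT-116 p53RE-bla cells were treated for 16 h at 37 C alongside rat liver microsomes and NADPH, each 0.5 mg/mL final.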

[9] = p53 small molecule agonists, cell-based qHTS assay: qHTS cell viability counter screen (AID 1963581); further: nearly all actives have a fitted effect of over 45% in size
Summary of the method: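 qHTS counter screen: 16 h compound exposure at 37 C of p53RE-bla HCT-116 cells (4,000 per well, seeded 5 h prior), cell viability by ATP luminescence.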

[10] = p53 small molecule agonists, cell-based qHTS assay (AID 1963582; active means well fitted activation curve with a large enough effect in the signal ratio in the repeat runs, not every such curve was filed as active; the % refers to the signal ratio)
Summary of the method: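 Measured: fluorescence from cleaved LiveBLAzer substrate. System: p53RE-bla cells, 16 h compound treatment at 37 C, 2 h substrate step at room temperature.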

[11] = molecular target: 5-hydroxytryptamine receptor 2A (Homo sapiens) (UniProt P28223); experiment: 5-hydroxytryptamine receptor 2A (HTR2A) small molecule antagonists, cell-based qHTS assay (AID 1963586); further: nearly all actives have a fitted effect of over 45% in size
Summary of the method: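 CHO cells stably expressing human HTR2A were plated for 18 h at 37 C, then loaded with calcium dye for 1 h. Compounds were preincubated 5 min at room temperature before DOI (4 nM solution) was added. Kinetic fluorescence was read for 3 min.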

[12] = molecular target: 5-hydroxytryptamine receptor 2A (Homo sapiens) (UniProt P28223); experiment: 5-hydroxytryptamine receptor 2A (HTR2A) small molecule agonists, cell-based qHTS assay (AID 1963587); further: nearly all actives have a fitted effect of over 30% in size
Summary of the method: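 Kinetic calcium-flux fluorescence (2 min, 1 sec intervals) after compound addition in agonist mode. HTR2A-CHO cells were cultured 18 h, then dye-loaded 1 h at 37 C.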

[13] = molecular target: Muscarinic acetylcholine receptor M1 (Homo sapiens) (UniProt P11229); experiment: Cholinergic receptor muscarinic 1 (CHRM1) small molecule antagonists, cell-based qHTS assay (AID 1963588); further: nearly all actives have a fitted effect of over 40% in size
Summary of the method: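 Compounds were tested at 15 concentrations in three independent runs. Dye-loaded CHRM1-CHO cells were exposed 5 min at room temperature before stimulation by acetylcholine added at 50nM. Intracellular calcium was read kinetically on FDSS for 3 min.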

[14] = molecular target: Muscarinic acetylcholine receptor M1 (Homo sapiens) (UniProt P11229); experiment: Cholinergic receptor muscarinic 1 (CHRM1) small molecule agonists, cell-based qHTS assay (AID 1963589); further: nearly all actives have a fitted effect of over 35% in size
Summary of the method: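 Kinetic fluorescence (1 s intervals) of calcium-sensitive dye in human M1 CHO cells after compound addition; cells pre-incubated 18 h at 37 C/5% CO2 and dye-loaded 1 h.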

[15] = cAMP Responsive Elements (CRE) small molecule agonists, cell-based qHTS assay (AID 1963590)
Summary of the method: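 Test agents in DMSO were incubated 3 h at 37 C/5% CO2 with CRE-bla HEK 293T cells seeded 18 h earlier; LiveBLAzer B/G FRET substrate was added and read after 2 h at room temperature.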

[16] = molecular target: Beta-2 adrenergic receptor (Homo sapiens) (UniProt P07550); experiment: Adrenergic beta2 receptor (ADRB2) small molecule antagonists, cell-based qHTS assay (AID 1963592); further: series mostly up to about 92 µM; nearly all actives have a fitted effect of over 50% in size
Summary of the method: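 Assay format: CHO-ADRB2 cells, 18-20hr seeding at 37C/5% CO2, then compound plus 1nM isoproterenol agonist mix for 0.5hr RT. Homogeneous time-resolved fluorescence cAMP detection after 1hr, expressed as 665/615 nm ratio.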

[17] = molecular target: D(2) dopamine receptor (Homo sapiens) (UniProt P14416); experiment: Dopamine D2 receptor (DRD2) small molecule agonists, cell-based qHTS assay (AID 1963594); further: nearly all actives have a fitted effect of over 35% in size
Summary of the method: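 cAMP accumulation in DRD2-HEK293 cells measured by HTRF after 1 h detection; compounds added 10 min before NKH477 (200nM […]) forskolin-analogue stimulation, 30 min at room temperature, with Ro20-1724 present at 0.1 mM final.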

[18] = molecular target: D(2) dopamine receptor (Homo sapiens) (UniProt P14416); experiment: Dopamine D2 receptor (DRD2) small molecule antagonists, cell-based qHTS assay (AID 1963595; active means well fitted inhibition curve with a large enough effect in the signal ratio in the repeat runs, with a control signal flat; the % refers to the signal ratio)
Summary of the method: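 HEK293 cells stably expressing DRD2 were preincubated with 0.1 mM Ro20-1724, then with compound for 10 min at room temperature. Cells were stimulated with 200 nM NKH477 plus 12 nM quinpirole for 30 min, and cAMP was read by HTRF.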

[19] = cAMP Responsive Elements (CRE) small molecule antagonists, cell-based qHTS assay (AID 1963591; active means well fitted inhibition curve with a large enough effect in the signal ratio in the repeat runs, not every such curve was filed as active; the % refers to the signal ratio)
Summary of the method: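 Reporter line CRE-bla HEK 293T in dialyzed-FBS DMEM; cells preincubated 18 h, treated 3 h with compound plus NKH477 (0.25 uM final); LiveBLAzer FRET, 2 h RT.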

Sequence of Beta-2 adrenergic receptor (Homo sapiens) (P07550 whole entry, looked up): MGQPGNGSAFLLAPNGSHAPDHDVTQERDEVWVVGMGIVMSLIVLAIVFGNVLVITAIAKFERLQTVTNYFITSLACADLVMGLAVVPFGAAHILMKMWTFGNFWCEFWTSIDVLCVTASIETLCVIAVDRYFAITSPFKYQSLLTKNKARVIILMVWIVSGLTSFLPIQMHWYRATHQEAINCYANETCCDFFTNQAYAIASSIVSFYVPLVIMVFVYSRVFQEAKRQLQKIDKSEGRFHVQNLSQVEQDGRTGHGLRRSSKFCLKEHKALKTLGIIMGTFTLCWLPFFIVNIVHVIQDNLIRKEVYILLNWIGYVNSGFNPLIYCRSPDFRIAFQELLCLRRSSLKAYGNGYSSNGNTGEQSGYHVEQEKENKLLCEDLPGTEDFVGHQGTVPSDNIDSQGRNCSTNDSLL
Sequence of 5-hydroxytryptamine receptor 2A (Homo sapiens) (P28223 whole entry, looked up): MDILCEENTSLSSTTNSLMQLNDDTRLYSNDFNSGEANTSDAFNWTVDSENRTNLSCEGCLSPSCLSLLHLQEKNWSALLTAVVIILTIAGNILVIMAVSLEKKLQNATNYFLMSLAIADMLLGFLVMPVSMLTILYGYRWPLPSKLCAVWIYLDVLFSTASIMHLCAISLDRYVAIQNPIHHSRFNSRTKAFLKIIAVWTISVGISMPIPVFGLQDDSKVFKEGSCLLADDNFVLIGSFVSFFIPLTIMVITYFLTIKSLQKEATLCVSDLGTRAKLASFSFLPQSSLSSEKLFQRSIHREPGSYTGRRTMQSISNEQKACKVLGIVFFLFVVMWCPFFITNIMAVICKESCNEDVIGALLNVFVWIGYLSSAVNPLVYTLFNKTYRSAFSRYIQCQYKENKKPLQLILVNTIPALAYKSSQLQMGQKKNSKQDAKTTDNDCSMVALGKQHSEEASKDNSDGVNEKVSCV
Sequence of Muscarinic acetylcholine receptor M1 (Homo sapiens) (P11229 whole entry, looked up): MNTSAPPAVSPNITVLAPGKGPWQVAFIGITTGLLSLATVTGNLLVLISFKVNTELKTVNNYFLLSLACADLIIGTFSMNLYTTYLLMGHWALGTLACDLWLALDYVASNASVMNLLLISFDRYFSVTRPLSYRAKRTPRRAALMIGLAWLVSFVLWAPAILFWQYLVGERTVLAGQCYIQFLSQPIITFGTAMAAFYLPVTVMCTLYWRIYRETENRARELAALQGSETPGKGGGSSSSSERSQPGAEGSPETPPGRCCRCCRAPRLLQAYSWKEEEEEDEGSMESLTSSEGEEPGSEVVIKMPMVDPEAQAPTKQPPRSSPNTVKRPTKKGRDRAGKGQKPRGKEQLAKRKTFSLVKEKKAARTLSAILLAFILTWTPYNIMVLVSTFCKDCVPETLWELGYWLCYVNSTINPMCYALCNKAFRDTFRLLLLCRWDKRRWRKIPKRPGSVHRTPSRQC
Sequence of Gonadotropin-releasing hormone receptor (Homo sapiens) (P30968 whole entry, looked up): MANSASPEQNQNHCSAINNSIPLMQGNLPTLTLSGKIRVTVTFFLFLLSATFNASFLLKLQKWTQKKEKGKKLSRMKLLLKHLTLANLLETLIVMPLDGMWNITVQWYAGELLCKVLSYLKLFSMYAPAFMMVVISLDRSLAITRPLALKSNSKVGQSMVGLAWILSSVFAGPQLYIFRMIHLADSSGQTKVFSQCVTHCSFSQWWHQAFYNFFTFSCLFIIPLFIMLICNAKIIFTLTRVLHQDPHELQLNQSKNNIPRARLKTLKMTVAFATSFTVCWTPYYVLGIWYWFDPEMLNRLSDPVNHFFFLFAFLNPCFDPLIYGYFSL
Sequence of D(2) dopamine receptor (Homo sapiens) (P14416 whole entry, looked up): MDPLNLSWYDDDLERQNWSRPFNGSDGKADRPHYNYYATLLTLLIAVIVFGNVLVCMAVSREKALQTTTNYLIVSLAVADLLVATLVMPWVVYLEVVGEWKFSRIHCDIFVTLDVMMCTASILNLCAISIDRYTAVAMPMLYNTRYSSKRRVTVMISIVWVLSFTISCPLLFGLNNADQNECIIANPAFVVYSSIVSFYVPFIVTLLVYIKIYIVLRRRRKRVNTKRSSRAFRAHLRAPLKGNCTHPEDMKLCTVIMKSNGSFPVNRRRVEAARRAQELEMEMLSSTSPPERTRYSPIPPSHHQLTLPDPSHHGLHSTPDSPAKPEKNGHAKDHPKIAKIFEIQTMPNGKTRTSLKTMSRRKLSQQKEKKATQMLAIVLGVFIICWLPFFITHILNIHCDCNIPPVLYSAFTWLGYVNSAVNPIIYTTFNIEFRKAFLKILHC
Sequence of KiSS-1 receptor (Homo sapiens) (Q969F8 whole entry, looked up): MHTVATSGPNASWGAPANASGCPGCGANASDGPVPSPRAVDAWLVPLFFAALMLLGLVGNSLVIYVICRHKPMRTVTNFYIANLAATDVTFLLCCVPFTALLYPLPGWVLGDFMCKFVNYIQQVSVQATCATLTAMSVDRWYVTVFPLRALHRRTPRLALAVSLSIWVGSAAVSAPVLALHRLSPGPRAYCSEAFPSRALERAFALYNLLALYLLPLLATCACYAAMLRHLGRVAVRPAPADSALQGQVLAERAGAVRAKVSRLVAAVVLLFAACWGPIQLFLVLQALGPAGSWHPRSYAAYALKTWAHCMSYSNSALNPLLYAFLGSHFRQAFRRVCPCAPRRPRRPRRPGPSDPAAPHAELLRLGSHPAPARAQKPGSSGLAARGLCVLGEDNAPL

Compound | Potency [1] | Potency [2] | Potency [3] | Potency [4] | Potency [5] | Potency [6] | Potency [7] | Potency [8] | Potency [9] | Potency [10] | Potency [11] | Potency [12] | Potency [13] | Potency [14] | Potency [15] | Potency [16] | Potency [17] | Potency [18] | Potency [19]
CCOC(=O)C1OC1c1ccccc1 (centres undefined) | inactive | inactive | inactive | inactive | inactive | inactive | inactive | inactive | inactive | inactive | inactive | inactive | inactive | inactive | inactive | inactive | inactive | inactive | 
c1ccc2n[nH]nc2c1 | inactive | inactive | inactive | inactive | inactive | inactive | inactive | inactive | inactive | inactive | inactive | inactive | inactive | inactive | inactive | inactive |  | inactive | inactive
ClC/C=C/CCl | inactive | inactive | inactive | inactive | inactive | inactive | inactive | inactive | inactive | inactive | inactive | inactive | inactive | inactive | inactive | inactive | inactive | inactive | inactive
O=c1c(-c2ccc(O)cc2)coc2cc(O)cc(O)c12 | inactive | inactive and 15 µM (active) | inactive | inactive | inactive | inactive | inactive | 16 µM (active) | inactive | inactive |  |  |  |  | inactive | inactive | inactive | inactive | 
CCCCC(CC)COC(=O)/C=C/c1ccc(OC)cc1 (centres undefined) | inactive | inactive | inactive | inactive | inactive | inactive | inactive | inactive | inactive | inactive | inactive | inactive | inactive | inactive | inactive | inactive | inactive | inactive | inactive
CCCCOC(=O)CC(CC(=O)OCCCC)(OC(C)=O)C(=O)OCCCC | inactive | inactive | inactive | inactive | inactive | inactive | inactive | inactive | inactive |  | inactive | inactive | inactive | inactive | inactive | inactive | inactive | inactive | inactive
COc1ccc(Cl)cc1C(=O)NCCc1ccc(S(=O)(=O)NC(=O)NC2CCCCC2)cc1 | inactive | inactive | inactive | inactive | inactive | inactive | inactive | inactive | inactive | inactive |  |  |  |  |  | inactive | inactive | inactive | 
COc1ccc(C)cc1N | inactive | inactive | inactive | inactive | inactive | inactive | inactive | inactive | inactive | inactive | inactive |  | inactive | inactive | inactive | inactive | inactive | inactive | inactive
Nc1cc([N+](=O)[O-])ccc1C(=O)O | inactive | inactive | inactive | inactive | inactive | inactive | inactive | inactive | inactive | inactive | inactive | inactive | inactive | inactive | inactive | inactive | inactive | inactive | inactive
OCCCc1ccccc1 | inactive | inactive | inactive | inactive | inactive | inactive | inactive | inactive | inactive | inactive | inactive | inactive | inactive | inactive | inactive | inactive |  | inactive | inactive
CCCCOC(=O)COc1ccc(Cl)cc1Cl | inactive | 69.4 µM (active) and inactive | inactive | inactive | inactive | inactive | inactive | inactive | inactive | inactive | inactive | inactive | inactive | inactive | inactive | inactive | inactive | inactive | inactive
CCCCNC(=O)NS(=O)(=O)c1ccc(N)cc1 | inactive | inactive | inactive | inactive | inactive | inactive | inactive | inactive | inactive | inactive | inactive | inactive | inactive | inactive | inactive | inactive | inactive | inactive | inactive
CCCCCCCCCCCCCCCO | inactive | 54.9 µM (active) and inactive | inactive | inactive | inactive | inactive | inactive | inactive | inactive | inactive | inactive | inactive | inactive |  | inactive | inactive | inactive | inactive | inactive
C=CC[N+](C)(C)CC=C | inactive | inactive | inactive | inactive | inactive | inactive | inactive | inactive | inactive | inactive | inactive | inactive | inactive | inactive | inactive | inactive | inactive | inactive | inactive
